# Measurements: PubChem BioAssay (EPA / NIEHS)
# Records with an inconclusive call do not appear. Active and inactive are the calls of the source. How the source made its calls, unless noted: active means hit-call score of the fitted dose curve at least 0.9, where 1 is the maximum; inconclusive means response in the unintended direction; inactive means score below 0.9.
# Columns and labels:
# [1] = target: human Thyroid Receptor Alpha (TRa), THRA (gene 7067) (UniProt P10827); experiment: NVS_NR_hTRa_Antagonist: NovaScreen (NVS) Nuclear Receptor Binding Assay for human Thyroid Receptor Alpha Antagonism (TRa) (AID 2283362);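 further: activity is loss of signal relative to DMSO baseline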
# Procedure, shortened: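 Actives from a duplicate 25 uM single-point screen were retested in concentration series. The cell-free antagonist-format binding assay was read by AlphaLISA chemiluminescence at 1 h, scored as signal loss relative to DMSO.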
# [2] = target: Glucocorticoid receptor (Homo sapiens) (UniProt P04150); experiment: NVS_NR_hGR: NovaScreen (NVS) Nuclear Receptor Binding Assay for human Glucocorticoid Receptor (GR) (AID 2283363);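 on AC50: activity is loss of specific radioligand binding signal relative to DMSO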
# Chain of Glucocorticoid receptor (Homo sapiens) (P04150 whole entry, looked up): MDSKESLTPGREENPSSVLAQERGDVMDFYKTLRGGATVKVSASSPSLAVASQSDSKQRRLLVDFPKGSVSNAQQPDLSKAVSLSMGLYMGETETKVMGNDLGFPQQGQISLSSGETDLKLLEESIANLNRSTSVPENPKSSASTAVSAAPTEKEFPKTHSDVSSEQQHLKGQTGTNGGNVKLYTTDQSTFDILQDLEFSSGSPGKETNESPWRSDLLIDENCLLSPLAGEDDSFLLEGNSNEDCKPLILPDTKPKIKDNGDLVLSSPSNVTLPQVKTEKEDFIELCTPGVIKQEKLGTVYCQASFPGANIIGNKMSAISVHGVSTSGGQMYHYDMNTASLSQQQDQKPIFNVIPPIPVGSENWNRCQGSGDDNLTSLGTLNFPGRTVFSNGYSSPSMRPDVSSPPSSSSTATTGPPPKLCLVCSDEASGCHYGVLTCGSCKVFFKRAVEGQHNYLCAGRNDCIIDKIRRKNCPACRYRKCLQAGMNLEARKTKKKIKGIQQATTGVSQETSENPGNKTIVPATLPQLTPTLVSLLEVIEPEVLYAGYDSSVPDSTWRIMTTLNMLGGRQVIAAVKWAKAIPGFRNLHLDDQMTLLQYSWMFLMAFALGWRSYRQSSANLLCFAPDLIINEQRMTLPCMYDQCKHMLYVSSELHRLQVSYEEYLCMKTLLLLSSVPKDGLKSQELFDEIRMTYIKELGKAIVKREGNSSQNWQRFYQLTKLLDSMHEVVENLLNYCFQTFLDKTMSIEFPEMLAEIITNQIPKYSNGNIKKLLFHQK
# Procedure, shortened: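 Filter scintillation readout of tritiated/iodinated radioligand displaced by test chemical; cell-free extracted protein; 16 h. DMSO = negative control/baseline. Duplicate single-point 25 uM screen, then concentration-response on actives.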
# [3] = target: PGR (gene 5241) (UniProt P06401); experiment: NVS_NR_hPR: NovaScreen (NVS) Nuclear Receptor Binding Assay for human Progestron Receptor (PR) (AID 2283360);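 further: active means loss of bound radioligand signal versus DMSO baseline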
# Procedure, shortened: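 Cell-free radioligand binding using receptor protein extracted from T47D cells, read by scintillation counting 18 hours after dosing. Loss of signal relative to DMSO baseline indicates displacement; primary screen single concentration 25 uM in duplicate, actives followed in concentration series.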
# [4] = target: guinea pig Sigma Receptor, Non-selective Binding, SIGMAR1 (gene 100135589) (UniProt Q60492); experiment: NVS_OR_gSIGMA_NonSelective: NovaScreen (NVS) Nuclear Receptor Binding Assay for guinea pig Sigma Receptor, Non-selective Binding (AID 2283367)
# Chain of guinea pig Sigma Receptor, Non-selective Binding, SIGMAR1 (gene 100135589) (Q60492 whole entry, looked up): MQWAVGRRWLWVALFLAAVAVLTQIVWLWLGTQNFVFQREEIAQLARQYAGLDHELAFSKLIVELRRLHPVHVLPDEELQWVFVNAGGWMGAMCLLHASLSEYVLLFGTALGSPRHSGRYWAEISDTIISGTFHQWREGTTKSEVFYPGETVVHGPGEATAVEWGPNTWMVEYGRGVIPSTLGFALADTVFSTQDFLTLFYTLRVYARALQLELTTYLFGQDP
# Procedure, shortened: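 Membranes from guinea pig brain incubated with radioligand and test chemical for 1 h, then filtered and scintillation-counted. Duplicate primary testing at 25 uM, with concentration-series follow-up for actives.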
# [5] = tested on: guinea pig Dopamine Transporter (DAT), gene 100714898; experiment: NVS_TR_gDAT: NovaScreen (NVS) Transporter Assay for guinea pig Dopamine Transporter (DAT) (AID 2283369);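 further: active compounds lower bound radioligand signal relative to DMSO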
# Procedure, shortened: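 Radioligand displacement on membranes from guinea pig striatum, 2 h exposure, bound label counted by filtration and scintillation. Tested at 25 uM in duplicate, then actives in concentration series to 50 uM; DMSO as negative control.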
# [6] = target: human Dopamine Transporter (DAT), SLC6A3 (gene 6531) (UniProt Q01959); experiment: NVS_TR_hDAT: NovaScreen (NVS) Transporter Assay for human Dopamine Transporter (DAT) (AID 2283374);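 further: activity means loss of bound radioligand signal relative to DMSO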
# Chain of human Dopamine Transporter (DAT), SLC6A3 (gene 6531) (Q01959 whole entry, looked up): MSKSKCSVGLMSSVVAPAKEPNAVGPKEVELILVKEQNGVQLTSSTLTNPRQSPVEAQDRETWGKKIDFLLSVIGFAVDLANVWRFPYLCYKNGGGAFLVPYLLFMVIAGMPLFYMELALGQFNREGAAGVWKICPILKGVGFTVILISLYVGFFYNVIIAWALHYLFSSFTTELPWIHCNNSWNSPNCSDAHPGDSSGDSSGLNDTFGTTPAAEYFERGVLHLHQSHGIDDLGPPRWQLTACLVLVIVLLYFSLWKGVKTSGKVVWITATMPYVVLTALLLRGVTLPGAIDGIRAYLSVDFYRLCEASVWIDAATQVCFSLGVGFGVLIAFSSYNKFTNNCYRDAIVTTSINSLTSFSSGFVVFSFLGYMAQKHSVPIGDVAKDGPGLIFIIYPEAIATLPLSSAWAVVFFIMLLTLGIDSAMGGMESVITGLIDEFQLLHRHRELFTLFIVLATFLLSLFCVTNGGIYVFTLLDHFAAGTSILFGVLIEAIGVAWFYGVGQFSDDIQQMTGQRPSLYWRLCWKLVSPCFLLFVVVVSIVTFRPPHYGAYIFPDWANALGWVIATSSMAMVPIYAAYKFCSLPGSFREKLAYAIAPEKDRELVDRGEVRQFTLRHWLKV
# Procedure, shortened: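 hDAT membranes + tritiated/iodinated radioligand, competitive displacement; 1 h; filter scintillation readout. Single conc 25 uM (duplicate), then conc-response for actives. DMSO = negative control.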
# [7] = target: human Norepinephrine Transporter (NET), SLC6A2 (gene 6530) (UniProt P23975); experiment: NVS_TR_hNET: NovaScreen (NVS) Transporter Assay for human Norepinephrine Transporter (NET) (AID 2283377);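 further: cell-free membrane protein extracted from CHO cells expressing human NET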;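 on AC50: displacement of radioligand from human NET seen as loss of scintillation signal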
# Procedure, shortened: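 CHO cell extracts expressing the transporter; tritiated or iodinated tracer displaced competitively; filtration plus scintillation readout at 1 h. Single-point duplicates at 25 uM, concentration series for follow-up; activity = signal drop relative to DMSO.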
# [8] = target: Estrogen receptor beta (Homo sapiens) (UniProt Q92731); experiment: OT_ER_ERbERb_1440: Odyssey Thera (OT) 24-hour HEK293T Protein-Complementation Assay for Estrogen Receptor-beta/-beta Homodimer (AID 2283380);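 further: scored as signal increase over DMSO baseline for both agonists and antagonists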
# Chain of Estrogen receptor beta (Homo sapiens) (Q92731 whole entry, looked up, the tested form may be a part): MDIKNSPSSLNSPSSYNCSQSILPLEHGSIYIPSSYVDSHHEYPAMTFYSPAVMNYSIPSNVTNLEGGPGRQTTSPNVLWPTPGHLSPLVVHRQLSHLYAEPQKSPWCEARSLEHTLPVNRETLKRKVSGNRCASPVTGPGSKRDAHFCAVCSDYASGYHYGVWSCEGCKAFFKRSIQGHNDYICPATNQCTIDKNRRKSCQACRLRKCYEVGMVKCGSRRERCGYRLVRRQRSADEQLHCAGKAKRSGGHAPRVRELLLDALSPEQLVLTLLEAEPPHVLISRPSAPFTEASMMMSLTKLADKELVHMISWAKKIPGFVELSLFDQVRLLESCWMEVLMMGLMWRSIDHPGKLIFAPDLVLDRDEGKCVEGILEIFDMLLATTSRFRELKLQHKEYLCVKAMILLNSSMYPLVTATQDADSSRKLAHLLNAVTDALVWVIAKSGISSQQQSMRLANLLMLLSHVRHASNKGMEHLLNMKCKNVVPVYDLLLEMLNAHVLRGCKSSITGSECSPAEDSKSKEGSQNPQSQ
# Procedure, shortened: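 HEK293T cells stably expressing ER beta LBD (aa 310-547) homodimer fragment-complementation reporter, dosed 24 h. Cells formaldehyde-fixed, Draq5-stained; gain in nuclear (agonist) or nuclear plus cytoplasmic (antagonist) fluorescence versus DMSO read by laser scanning cytometry.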
# [9] = target: Estrogen receptor (Homo sapiens) (UniProt P03372); experiment: OT_ERa_GFPERaERE_0480: Odyssey Thera (OT) 8-hour HeLa Transcription Induction Assay for Estrogen Receptor (AID 2283381; active means hit-call score of the fitted dose curve at least 0.9, where 1 is the maximum; inactive means score below 0.9)
# Procedure, shortened: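 Human cervical HeLa cells were treated for 8 hours, after which ERE-driven GFP induction was measured by fluorescence microscopy; increases over DMSO baseline defined activity.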
# [10] = target: Estrogen receptor (Homo sapiens) (UniProt P03372); experiment: OT_ERa_GFPERaERE_0120: Odyssey Thera (OT) 2-hour HeLa Transcription Induction Assay for Estrogen Receptor (AID 2283382)
# Procedure, shortened: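 Cells (human cervical HeLa) receive compound, incubate 2 hours, then are imaged for fluorescent reporter induction. Images are quantified by high content analysis, and activity is fitted as gain of signal against DMSO.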
# [11] = target: Retinoic acid receptor RXR-alpha (Homo sapiens) (UniProt P19793); experiment: OT_NURR1_NURR1RXRa_1440: Odyssey Thera (OT) 24-hour HEK293T Protein Complementation Assay for Nurr1/retinoid X receptor (RXR) (AID 2283386)
# Chain of Retinoic acid receptor RXR-alpha (Homo sapiens) (P19793 whole entry, looked up, the tested form may be a part): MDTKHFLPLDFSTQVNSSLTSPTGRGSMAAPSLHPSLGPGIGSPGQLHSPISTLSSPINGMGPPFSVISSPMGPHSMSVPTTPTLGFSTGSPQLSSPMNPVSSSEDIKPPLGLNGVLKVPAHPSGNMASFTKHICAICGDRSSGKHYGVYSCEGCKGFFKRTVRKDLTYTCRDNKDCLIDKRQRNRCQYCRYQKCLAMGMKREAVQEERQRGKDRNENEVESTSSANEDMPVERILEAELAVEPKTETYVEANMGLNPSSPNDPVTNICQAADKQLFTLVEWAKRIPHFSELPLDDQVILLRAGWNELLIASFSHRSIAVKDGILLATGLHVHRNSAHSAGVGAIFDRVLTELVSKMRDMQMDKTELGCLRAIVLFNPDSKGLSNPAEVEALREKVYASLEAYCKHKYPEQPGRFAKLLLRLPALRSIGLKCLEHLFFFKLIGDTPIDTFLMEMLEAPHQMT
# Procedure, shortened: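 Steps: fragment-tagged Nurr1 and RXRα expressed in HEK293T; compounds added; after 24 h, complemented reporter quantified by fluorescence intensity; signal increase over DMSO fitted as the single endpoint.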
# [12] = target: Peroxisome proliferator-activated receptor gamma (Homo sapiens) (UniProt P37231); experiment: NVS_NR_hPPARg: NovaScreen (NVS) Nuclear Receptor Binding Assay for human Peroxisome Proliferator-activated Receptor gamma (PPARg) (AID 2283370)
# Chain of Peroxisome proliferator-activated receptor gamma (Homo sapiens) (P37231 whole entry, looked up): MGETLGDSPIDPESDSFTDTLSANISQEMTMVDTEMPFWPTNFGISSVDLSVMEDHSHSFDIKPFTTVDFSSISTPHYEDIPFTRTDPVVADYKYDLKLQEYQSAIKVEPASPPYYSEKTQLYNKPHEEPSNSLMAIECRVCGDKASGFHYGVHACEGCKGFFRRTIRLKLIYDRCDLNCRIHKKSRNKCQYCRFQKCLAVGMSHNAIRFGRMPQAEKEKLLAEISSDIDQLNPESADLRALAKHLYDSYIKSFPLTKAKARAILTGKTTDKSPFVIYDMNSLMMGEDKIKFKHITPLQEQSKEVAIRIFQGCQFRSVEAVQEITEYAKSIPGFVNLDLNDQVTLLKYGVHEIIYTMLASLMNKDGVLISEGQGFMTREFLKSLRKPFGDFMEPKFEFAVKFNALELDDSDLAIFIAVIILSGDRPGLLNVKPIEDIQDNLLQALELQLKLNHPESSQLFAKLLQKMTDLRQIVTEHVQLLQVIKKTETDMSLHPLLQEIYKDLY
# Procedure, shortened: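 Fluorescence polarization readout of ligand binding to extracted human PPARg, measured at 2 h. Duplicate single-point screen at 25 uM, then concentration-series retesting; activity defined as signal loss versus DMSO.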
# [13] = target: rat Serotonin Transporter (SERT), Slc6a4 (gene 25553) (UniProt P31652); experiment: NVS_TR_rSERT: NovaScreen (NVS) Transporter Assay for rat Serotonin Transporter (SERT) (AID 2283375)
# Chain of rat Serotonin Transporter (SERT), Slc6a4 (gene 25553) (P31652 whole entry, looked up): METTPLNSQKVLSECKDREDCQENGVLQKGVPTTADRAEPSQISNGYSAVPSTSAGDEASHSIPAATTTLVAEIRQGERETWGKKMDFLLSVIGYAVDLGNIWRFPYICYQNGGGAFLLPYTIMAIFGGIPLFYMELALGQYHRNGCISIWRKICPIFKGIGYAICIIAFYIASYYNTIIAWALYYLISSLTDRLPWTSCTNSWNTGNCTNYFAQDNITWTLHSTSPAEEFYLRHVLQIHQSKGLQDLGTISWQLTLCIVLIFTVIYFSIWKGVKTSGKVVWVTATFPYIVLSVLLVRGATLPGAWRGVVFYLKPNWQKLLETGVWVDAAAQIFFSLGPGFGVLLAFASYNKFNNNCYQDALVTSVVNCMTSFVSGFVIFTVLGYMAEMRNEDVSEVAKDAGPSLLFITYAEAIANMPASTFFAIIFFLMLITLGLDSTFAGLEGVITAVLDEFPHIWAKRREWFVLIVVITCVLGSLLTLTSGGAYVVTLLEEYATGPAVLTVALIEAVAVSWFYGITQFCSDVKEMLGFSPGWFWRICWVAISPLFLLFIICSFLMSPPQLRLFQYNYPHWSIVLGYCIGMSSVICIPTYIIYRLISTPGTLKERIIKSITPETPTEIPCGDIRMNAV
# Procedure, shortened: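 Radioligand binding with competitive displacement on rat forebrain membrane preparations, counted by filtration and scintillation after 1 h. Primary single-point duplicates at 25 uM; active chemicals followed up in concentration-response. DMSO served as baseline.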
# [14] = target: Nuclear receptor subfamily 1 group I member 2 (Homo sapiens) (UniProt O75469); experiment: NVS_NR_hPXR: NovaScreen (NVS) Nuclear Receptor Binding Assay for human Pregnane X Receptor (PXR) (AID 2283365);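 further: a drop in FRET signal versus DMSO baseline means the compound binds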
# Chain of Nuclear receptor subfamily 1 group I member 2 (Homo sapiens) (O75469 whole entry, looked up): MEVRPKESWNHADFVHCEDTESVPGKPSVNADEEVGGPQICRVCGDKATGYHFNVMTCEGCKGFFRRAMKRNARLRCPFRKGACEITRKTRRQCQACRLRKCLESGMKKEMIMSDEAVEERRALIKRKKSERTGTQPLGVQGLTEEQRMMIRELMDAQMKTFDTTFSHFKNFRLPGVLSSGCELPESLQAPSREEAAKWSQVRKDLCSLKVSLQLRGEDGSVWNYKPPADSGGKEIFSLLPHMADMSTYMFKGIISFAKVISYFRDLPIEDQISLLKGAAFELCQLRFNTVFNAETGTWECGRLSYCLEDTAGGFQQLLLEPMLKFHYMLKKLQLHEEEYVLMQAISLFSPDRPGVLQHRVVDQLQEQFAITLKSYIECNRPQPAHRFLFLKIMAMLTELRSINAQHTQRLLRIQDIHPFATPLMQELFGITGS
# Procedure, shortened: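 Human PXR binding measured by TR-FRET in a cell-free format, 2 h exposure. Single-concentration duplicates at 25 uM preceded concentration-response retests of actives; endpoint fitted positively relative to DMSO, loss of signal indicating binding.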
# [15] = target: Bile acid receptor (Homo sapiens) (UniProt Q96RI1); experiment: OT_FXR_FXRSRC1_0480: Odyssey Thera (OT) 8-hour HEK293T Protein-Complementation Assay for Farnesoid X receptor/SRC-1 Co-activator (AID 2283383)
# Chain of Bile acid receptor (Homo sapiens) (Q96RI1 whole entry, looked up, the tested form may be a part): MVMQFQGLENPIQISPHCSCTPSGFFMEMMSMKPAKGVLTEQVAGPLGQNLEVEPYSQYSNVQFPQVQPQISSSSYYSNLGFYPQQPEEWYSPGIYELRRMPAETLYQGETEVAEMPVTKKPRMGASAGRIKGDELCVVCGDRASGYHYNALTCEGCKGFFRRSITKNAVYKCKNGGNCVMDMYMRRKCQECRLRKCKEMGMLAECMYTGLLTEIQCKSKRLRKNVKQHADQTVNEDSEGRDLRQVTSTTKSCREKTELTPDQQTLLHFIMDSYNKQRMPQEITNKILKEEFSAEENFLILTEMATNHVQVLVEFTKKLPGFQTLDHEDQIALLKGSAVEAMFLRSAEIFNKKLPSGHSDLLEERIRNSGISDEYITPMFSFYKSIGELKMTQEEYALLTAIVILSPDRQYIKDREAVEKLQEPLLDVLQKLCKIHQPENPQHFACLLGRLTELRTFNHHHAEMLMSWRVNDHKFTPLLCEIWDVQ
# Procedure, shortened: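 PCA, HEK293T, 8 h compound exposure; FXR–SRC-1 binding reconstitutes split reporter; fluorescence intensity; positive-direction fit vs DMSO.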
# [16] = target: Bile acid receptor (Homo sapiens) (UniProt Q96RI1); experiment: OT_FXR_FXRSRC1_1440: Odyssey Thera (OT) 24-hour HEK293T Protein-Complementation Assay for Farnesoid X receptor/SRC-1 Co-activator (AID 2283384)
# Procedure, shortened: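 Measures ligand-driven FXR–SRC-1 co-activator recruitment in HEK293T via fragment complementation, fluorescence intensity at 24 h. DMSO served as negative control and baseline for gain-of-signal fitting.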
# [17] = target: Retinoic acid receptor RXR-alpha (Homo sapiens) (UniProt P19793); experiment: OT_NURR1_NURR1RXRa_0480: Odyssey Thera (OT) 8-hour HEK293T Protein Complementation Assay for Nurr1/retinoid X receptor (RXR) (AID 2283385)
# Procedure, shortened: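 Interaction of bait and prey reconstitutes a functional reporter, whose fluorescence was measured in HEK293T cells dosed with compound for 8 hours. Signal gain relative to DMSO defined the single endpoint.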
# [18] = target: mouse Estrogen Receptor alpha (Era), Esr1 (gene 13982) (UniProt P19785); experiment: NVS_NR_mERa: NovaScreen (NVS) Nuclear Receptor Binding Assay for mouse Estrogen Receptor alpha (Era) (AID 2283378);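 further: hit means loss of bound radioligand signal relative to DMSO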
# Procedure, shortened: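 Filter radiodetection of radioligand displacement from extracted receptor protein, measured 18 h post-dose. Single 25 uM concentration in duplicate initially, with concentration-series follow-up. Binding loss fitted relative to DMSO.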
smiles,measurement,setting,value
CCOc1cc(C=O)ccc1O,outcome,[1],inactive
CC(C=O)Cc1ccc2c(c1)OCO2 (stereo unspecified),outcome,[2],inactive
CCOP(=O)(OCC)OC(=CCl)c1ccc(Cl)cc1Cl,AC50,[3],42.9 µM (active)
same,AC50,[2],25 µM (active)
same,AC50,[4],10.9 µM (active)
same,AC50,[5],25 µM (active)
same,AC50,[6],25 µM (active)
Cc1cccc(OP(=O)(Oc2cccc(C)c2)Oc2cccc(C)c2)c1,outcome,[2],inactive
N#CCCC(Br)(C#N)CBr (stereo unspecified),AC50,[5],7.56 µM (active)
same,outcome,[7],inactive
same,AC50,[8],11.9 µM (active)
same,outcome,[9],inactive
same,outcome,[10],inactive
same,outcome,[11],inactive
O=[N+]([O-])c1ccccc1O,outcome,[12],inactive
same,outcome,[8],inactive
same,outcome,[11],inactive
Nc1nc(N)nc(Cl)n1,outcome,[13],inactive
CCOP(=S)(OCC)O/N=C(\C#N)c1ccccc1,outcome,[14],inactive
same,AC50,[8],50 µM (active)
same,AC50,[15],32.5 µM (active)
same,outcome,[16],inactive
same,outcome,[17],inactive
same,outcome,[11],inactive
CCC[CH2][Sn]([CH2]CCC)([CH2]CCC)[CH2]CCC,outcome,[12],inactive
same,outcome,[8],inactive
same,AC50,[16],11.8 µM (active)
COCCl,AC50,[12],4.2 µM (active)
same,outcome,[8],inactive
same,outcome,[15],inactive
same,outcome,[16],inactive
O=[N+]([O-])c1cccc2ccccc12,AC50,[13],9.17 µM (active)
Cc1ccc(OP(=O)(Oc2ccc(C)cc2C)Oc2ccc(C)cc2C)c(C)c1,AC50,[6],17.4 µM (active)
same,AC50,[7],1.47 µM (active)
CCOC(=O)CCN(SN(C)C(=O)Oc1cccc2c1OC(C)(C)C2)C(C)C,AC50,[4],15.8 µM (active)
same,AC50,[7],9.18 µM (active)
Oc1cccc(-c2ccccc2)c1,AC50,[5],13.9 µM (active)
same,AC50,[6],10.6 µM (active)
same,outcome,[7],inactive
COc1nn(C(=O)NS(=O)(=O)c2ccccc2OC(F)(F)F)c(=O)n1C,AC50,[14],23.4 µM (active)
same,outcome,[8],inactive
same,outcome,[16],inactive
same,outcome,[17],inactive
same,outcome,[11],inactive
COc1ccccc1N,outcome,[12],inactive
same,outcome,[11],inactive
Cc1cc(Cl)ccc1OC(C)C(=O)O (stereo unspecified),outcome,[12],inactive
same,outcome,[8],inactive
same,outcome,[9],inactive
same,outcome,[10],inactive
same,outcome,[17],inactive
COc1ccc(N)cc1,outcome,[14],inactive
same,AC50,[11],13.8 µM (active)
O=C(CBr)c1ccc(O)cc1,outcome,[14],inactive
same,outcome,[8],inactive
same,outcome,[15],inactive
same,outcome,[16],inactive
same,outcome,[17],inactive
same,outcome,[11],inactive
N#Cc1ccccc1N,AC50,[13],17.6 µM (active)
same,outcome,[7],inactive
CCCCCCCCCCCCN(C)C,AC50,[4],1.51 µM (active)
same,outcome,[7],inactive
same,outcome,[8],inactive
same,outcome,[9],inactive
same,outcome,[10],inactive
same,outcome,[15],inactive
same,outcome,[16],inactive
same,outcome,[11],inactive
CC(C)N(C(=O)CCl)c1ccccc1,AC50,[5],11.8 µM (active)
same,outcome,[12],inactive
same,AC50,[6],11.1 µM (active)
same,AC50,[18],6.48 µM (active)
same,outcome,[8],inactive
same,outcome,[9],inactive
same,outcome,[10],inactive
